ERAP1 HTS inh = inhibitors of human ERAP1 aminopeptidase | Q9NZ08 | recombinant ERAP1, Leu-AMC fluorescence, 60 min | inhibition, % at 10.7 µM | 0.15% of 340,000 active | AID 652197;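 active = mean replicate inhibition of at least 30%, or all replicates individually reaching that 30% level; inactive = mean below 30% and not every replicate reaching it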;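 also: 0% = neutral control wells and 100% = L-leucinethiol positive control wells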
PGC1a acetyl inh = PGC1a acetylation modulation, inhibitor mode | U2OS PGC1a acetylation, AlphaScreen anti-acetyl-lysine; with virally co-expressed GCN5 acetyltransferase | inhibition, % at 15.6 µM | 0.17% of 350,000 active | AID 651687;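 active = every replicate shows inhibition of at least 40%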;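 also: 0% = neutral control wells and 100% = positive control wells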
RAD52 anneal inh = RAD52 (human) annealing inhibition; AID 651710; P43351; recombinant RAD52 DNA annealing, FRET fluorescence; 0.46% of 360,000 active; inhibition, % at 18.7 µM;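 active = every replicate showing at least 50% inhibition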
INS-1E GSIS act = primary screen for activators of insulin secretion dependent on glucose, INS-1E cells, GLuc reporter luminescence. INS-1E GLuc reporter insulin secretion, 2-3 h. activation, % at 16.6 µM. 0.61% of 370,000 active. AID 743287;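 active = lowest replicate activation of at least 40%, so every replicate reaches that level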;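 also: 0% = median of neutral control wells and 100% = median of IBMX positive control wells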
MLL AF4-AF9 inh = MLL-AF4/AF9 protein interaction inhibition | 0.47% of 350,000 active | inhibition, % at 10 µM | AlphaScreen, biotin-AF4 peptide binding to FLAG-AF9 | P42568;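 active = every replicate reaching a set inhibition limit, whatever the replicate mean, cut at about 25% in these data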;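 also: 0% = plate neutral control median and 100% = total signal loss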
Target sequence (P42568 whole entry, looked up): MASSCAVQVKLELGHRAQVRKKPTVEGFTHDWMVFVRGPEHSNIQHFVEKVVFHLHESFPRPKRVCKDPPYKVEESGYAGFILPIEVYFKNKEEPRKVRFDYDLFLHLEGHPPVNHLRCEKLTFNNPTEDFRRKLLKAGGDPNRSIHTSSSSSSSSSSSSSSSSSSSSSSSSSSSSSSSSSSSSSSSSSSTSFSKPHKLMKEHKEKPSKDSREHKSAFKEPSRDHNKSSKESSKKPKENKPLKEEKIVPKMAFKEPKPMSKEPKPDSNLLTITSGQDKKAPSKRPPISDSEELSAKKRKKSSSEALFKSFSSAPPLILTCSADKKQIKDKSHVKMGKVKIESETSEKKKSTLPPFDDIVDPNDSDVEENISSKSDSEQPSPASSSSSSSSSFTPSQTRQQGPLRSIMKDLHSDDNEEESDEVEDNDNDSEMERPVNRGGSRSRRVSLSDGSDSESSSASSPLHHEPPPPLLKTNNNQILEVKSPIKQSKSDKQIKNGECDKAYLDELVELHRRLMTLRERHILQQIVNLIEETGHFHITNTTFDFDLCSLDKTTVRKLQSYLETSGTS
RAD54 inh = RAD54 (human) branch migration inhibition. 0.14% of 360,000 active. inhibition, % at 10.4 µM. Q92698. RAD54 Holliday junction branch migration, FAM/BHQ fluorescence;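 active = mean normalized replicate activity at least 40 and at least half of replicates scoring 40 or more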;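 also: 0% = median of neutral control wells and 100% = median of positive control wells; inhibitors cause a drop in the FAM fluorescence signal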
Starred values were filed as active, the others as inactive; / = no result shown. Compounds with a hit are over-represented: about 1.4% of the library has one in this group of screens.

SMILES	ERAP1 HTS inh	PGC1a acetyl inh	RAD52 anneal inh	INS-1E GSIS act	MLL AF4-AF9 inh	RAD54 inh
C[C@H](CO)N1C[C@H](C)[C@H](CN(C)Cc2ccc(Oc3ccccc3)cc2)Oc2ccc(N(C)C)cc2CC1=O	1.6	-15.4	-8.9	-11.9	26.8*	3.5
Cc1nc(N/N=C/c2ccc(O)cc2O)cc(N2CCOCC2)n1	-1.1	12.1	-26.7	4.6	69.9*	4.3
Cc1ccc(NC(=O)C2=C(c3ccccc3)S(=O)(=O)CCS2(=O)=O)cc1	-6.5	/	-2.7	155.2*	-1.7	/
CCOc1cc(/C=C(\C#N)C(=O)NCc2cccnc2)ccc1O	-5.4	/	-7.7	-11.3	3.1	/
CCOc1ccc(Nc2nc(NCc3ccco3)nc(N)c2[N+](=O)[O-])cc1	-4.4	72.4*	-8.9	1.4	2.6	/
CC1(C)Oc2ccc3ccc(=O)oc3c2-c2cnoc21	56.5*	12.0	-29.4	8.4	-3.6	-3.1
COc1ccc(S(=O)(=O)Nc2cccc3c2O[C@H](CN(C)S(=O)(=O)c2ccc(Cl)cc2)[C@H](C)CN([C@@H](C)CO)C3=O)cc1	1.3	5.3	6.4	-2.7	-0.2	-2.6
Cc1noc(C)c1NC(=O)N(C)C[C@H]1OCCCC[C@H](C)Oc2ccc(NS(=O)(=O)c3cn(C)cn3)cc2C(=O)N([C@H](C)CO)C[C@@H]1C	/	1.0	/	8.7	/	2.7
O=[N+]([O-])c1ccc(N2CCCCC2)cc1N1CCOCC1	-4.8	/	-5.5	45.3*	4.9	/
CO[C@H]1CN(C)C(=O)c2ccc(NC(=O)CC(F)(F)F)cc2OC[C@@H](C)N(CC2CC2)C[C@@H]1C	/	/	/	11.3	/	/
CNC[C@H]1Oc2c(NC(=O)CCC(F)(F)F)cccc2C(=O)N([C@H](C)CO)C[C@@H]1C	/	/	/	2.3	/	/
C[C@H](CO)N1C[C@H](C)[C@@H](CN(C)C(=O)C2CC2)Oc2ncc(C#Cc3ccccc3F)cc2C1=O	-2.8	-4.7	13.5	-1.5	-0.5	3.0
C[C@H]1CN([C@@H](C)CO)C(=O)c2cc(N(C)C)ccc2O[C@H]1CN(C)Cc1ccc(Oc2ccccc2)cc1	1.9	-0.3	1.2	-13.2	44.6*	0.1
O=C(O)c1ccccc1/C=N/NC(=O)C1CCCCC1	/	13.4	-0.2	-5.4	1.6	-8.8
COc1cc2c(cc1OC)C(Cc1ccc(O)cc1)N(C)CC2 (stereo not drawn)	2.5	/	-13.3	40.4*	-2.4	-7.5
C=C(C)COc1ccc(-c2nc(N)ncc2-c2ccc(OC)cc2)c(O)c1	/	/	/	/	27.7*	-8.7
COc1cc(/C=C/C(=O)OCC(=O)c2ccc3c(c2)NC(=O)CO3)ccc1OC(F)F	37.2*	1.2	-3.4	20.1	-0.1	5.8
O=c1c2ccc(F)cc2sn1-c1ccccc1	/	/	-7.2	127.6*	-14.3	-8.2
CNC[C@H]1Oc2ncccc2C(=O)N(C)C[C@H]1C	/	/	/	-5.0	/	/
O=C1C(=Cc2cccn2-c2ccc(O)cc2)C(=O)c2ccccc21	/	6.1	/	/	/	-8.7
CCCCCn1c(N(C)Cc2ccccc2)nc2c1c(=O)[nH]c(=O)n2C	1.7	14.2	-14.3	40.4*	-4.0	-14.0
O=C(NC[C@H]1CC[C@H]2[C@H](CN2C(=O)Cc2ccncc2)O1)C1CCOCC1	3.4	/	3.6	/	-3.1	/
CN(C)c1ccc(/C=C/c2ccc3c4ccccc4ccc3[n+]2-c2ccccc2)cc1	-1.0	43.5*	45.2	-56.7	94.5*	74.1*
Cc1nc2cc(Br)ccc2c(=O)n1Cc1cccc(O)c1	0.5	-4.2	-2.3	/	1.0	-11.2
COc1ccc(C(=O)Oc2cc3c4c(c2)C(C)=CC(C)(C)N4C(=O)C3=O)cc1OC	/	/	/	35.7	/	/
SMILES	ERAP1 HTS inh	PGC1a acetyl inh	RAD52 anneal inh	INS-1E GSIS act	MLL AF4-AF9 inh	RAD54 inh
O=C(Cc1c[nH]c2ccccc12)N[C@@H](Cc1c[nH]c2ccccc12)C(=O)O	1.6	/	-18.5	52.8*	-0.4	-0.7
CCCN1CCC2(CC1)CN(Cc1ccc3c(c1)OCO3)[C@H](CO)c1[nH]c3cc(OC)ccc3c12	0.4	-11.7	86.9*	-19.4	30.4*	/
Oc1ccc(CN2CCN(c3ccccc3)CC2)c2cccnc12	-0.3	12.3	-2.1	9.1	/	-4.2
C[C@H]1CN([C@@H](C)CO)C(=O)c2cc(N(C)C)ccc2O[C@@H]1CN(C)Cc1ccc(Oc2ccccc2)cc1	2.8	-7.4	10.3	-16.0	39.6*	-1.3
C=CCN1C(=O)CSc2ccc(C(=O)OCC)cc21	/	1.9	/	68.6*	/	6.6
C[C@@H]1CN([C@H](C)CO)C(=O)c2cc(NC(=O)c3ccncc3)ccc2O[C@@H](C)CCCCO[C@@H]1CN(C)Cc1ccc(C(=O)O)cc1	2.2	-6.6	99.7*	1.6	-3.8	-3.4
CC1(C)Cc2c(c(-c3ccco3)nc3sc4c(NCCO)ncnc4c23)CO1	-3.3	/	-8.7	87.8*	-0.8	/
CN(C)CC(=O)N1CCCCN2[C@H](C1)[C@H](c1ccc(/C=C/c3ccccc3)cc1)[C@@H]2CO	-0.1	-35.1	47.8	-17.3	-5.4	12.1
O=C(Nc1ccccc1)N1C[C@@H]2N[C@H](C1)C2c1ccc(-c2ccccc2)cc1 (stereo partly drawn)	2.8	-1.0	26.6	-12.2	5.4	/
CC[C@H](C)[C@H](NC(N)=O)C(=O)Nc1ccc(NC(C)=O)cc1	3.5	4.6	-9.3	5.9	96.1*	1.0
CC1(C)CC(=O)C=C(c2ccccc2-c2ccc(S(C)(=O)=O)cc2)C1=O	8.0	0.1	-17.4	48.7*	8.5	0.0
CC(C)C(=O)Nc1ccc2c(c1)C(=O)N(C)[C@@H]1CC[C@@H](CC(=O)Nc3ccccc3)O[C@@H]1CO2	1.7	0.0	-0.6	0.9	-1.9	/
Cc1noc(C)c1NC(=O)N(C)C[C@H]1Oc2ccc(NS(=O)(=O)c3ccc(F)cc3)cc2CC(=O)N([C@H](C)CO)C[C@@H]1C	/	/	/	6.7	/	/
CC(=O)Nc1sc2c(c1-c1nc3ccccc3s1)CCN(C(C)C)C2	/	/	/	/	/	77.6*
N#Cc1cccc(-c2ccc(C3[C@H]4CNC[C@@H]3N4Cc3cccc(F)c3)cc2)c1 (stereo partly drawn)	1.6	2.9	11.2	2.4	-0.2	/
CO[C@@H]1CN(C)C(=O)c2cc(NS(=O)(=O)c3cn(C)cn3)ccc2OC[C@@H](C)N(Cc2cccc(Cl)c2)C[C@H]1C	3.2	3.4	0.0	-15.9	5.9	-0.8
CN1c2ccc(-c3cccc(F)c3)cc2[C@H]2[C@H](CCN2C(=O)C2CCC2)[C@H]1CO	/	/	-2.0	-23.3	28.0*	/
COc1cc(NC(=O)Nc2nc(C(N)CCc3ccccc3)cs2)cc(OC)c1OC (stereo not drawn)	-2.4	/	-69.7	6.9	20.3	1.2
COc1ccc2nc3ccccc3nc2c1NC(=O)c1ccc(Cl)cc1Cl	/	-2.3	/	86.6*	/	-16.0
COc1cc2c(cc1OC)/C(=C/C(=O)c1ccc(OC)c([N+](=O)[O-])c1)NCC2	-5.5	/	-13.3	51.1*	-0.3	-2.8
